Laboratory results reported in publication PMC8222333, “AsCas12a ultra nuclease facilitates the rapid generation of therapeutic cell medicines”.

Tests used:
[1] = molecular target: dAsCas12a WT (Acidaminococcus sp., UniProt U2UMQ6 1-1307, D908A;E993A;D1235A); test: Spec-seq (native PAGE EMSA with sequencing of bound and unbound); 25 mM Tris-HCl pH 7.4, 150 mM KCl, 5 mM MgCl2, 10% glycerol, 1 mM DTT, 40 ng/uL salmon sperm DNA; 400 nM Cas12a, 480 nM crRNA, 50 nM library, 37 C 1 h; native P; high values mean tight binding
[2] = molecular target: dAsCas12a Ultra (Acidaminococcus sp., UniProt U2UMQ6 1-1307, M537R;F870L;D908A;E993A;D1235A); test: Spec-seq (native PAGE EMSA with sequencing of bound and unbound); 25 mM Tris-HCl pH 7.4, 150 mM KCl, 5 mM MgCl2, 10% glycerol, 1 mM DTT, 40 ng/uL salmon sperm DNA; 400 nM Cas12a, 480 nM crRNA, 50 nM library, 37 C 1 h; native PAGE at room temperature; high values mean tight binding; settings: protein: recombinant
[3] = molecular target: dAsCas12a E174R (Acidaminococcus sp., UniProt U2UMQ6 1-1307, E174R;D908A;E993A;D1235A); test: as above; settings: protein: recombinant;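 further: relative affinity from the bound to unbound sequence frequency ratio in Spec-seq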
[4] = molecular target: dAsCas12a S542R (Acidaminococcus sp., UniProt U2UMQ6 1-1307, S542R;D908A;E993A;D1235A); test: as above; settings: protein: recombinant;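 further: relative affinity from the bound to unbound sequence frequency ratio in Spec-seq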
[5] = molecular target: dAsCas12a K548R (Acidaminococcus sp., UniProt U2UMQ6 1-1307, K548R;D908A;E993A;D1235A); test: as above; settings: protein: recombinant
[6] = molecular target: d-enCas12a (Acidaminococcus sp., UniProt U2UMQ6 1-1307, E174R;S542R;K548R;D908A;E993A;D1235A); test: as above; settings: protein: recombinant
[7] = molecular target: d-enCas12a-Ultra (Acidaminococcus sp., UniProt U2UMQ6 1-1307, E174R;S542R;K548R;M537R;F870L;D908A;E993A;D1235A); test: as above; settings: protein: recombinant;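 further: relative affinity from the bound to unbound sequence frequency ratio in Spec-seq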

Binder | binding signal [1] [lnKA] | binding signal [2] [lnKA] | binding signal [3] [lnKA] | binding signal [4] [lnKA] | binding signal [5] [lnKA] | binding signal [6] [lnKA] | binding signal [7] [lnKA]
TGTA (dsDNA) DNA 1: GCTATCTAGTGCTCAGTACGCACTGTGTAAGGAAACTTCTGGCAGGACCAGGTCATGAGATCGGAAGAGCACACGTCTGAACTCCAGTCA DNA 2: TGACTGGAGTTCAGACGTGTGCTCTTCCGATCTCATGACCTGGTCCTGCCAGAAGTTTCCTTACACAGTGCGTACTGAGCACTAGATAGC RNA: AAUUUCUACUCUUGUAGAUAGGAAACUUCUGGCAGGACC | -7.99 | -6.4 | -6.64 | -6.54 | -7.23 | -0.876 | -0.296
TTAC (dsDNA) DNA 1: GCTATCTAGTGCTCAGTACGCACTGTTACAGGAAACTTCTGGCAGGACCAGGTCATGAGATCGGAAGAGCACACGTCTGAACTCCAGTCA DNA 2: TGACTGGAGTTCAGACGTGTGCTCTTCCGATCTCATGACCTGGTCCTGCCAGAAGTTTCCTGTAACAGTGCGTACTGAGCACTAGATAGC RNA: AAUUUCUACUCUUGUAGAUAGGAAACUUCUGGCAGGACC | -8.99 | -7.13 | -6.79 | -6.51 | -8.18 | -1.59 | -0.507
TTGA (dsDNA) DNA 1: GCTATCTAGTGCTCAGTACGCACTGTTGAAGGAAACTTCTGGCAGGACCAGGTCATGAGATCGGAAGAGCACACGTCTGAACTCCAGTCA DNA 2: TGACTGGAGTTCAGACGTGTGCTCTTCCGATCTCATGACCTGGTCCTGCCAGAAGTTTCCTTCAACAGTGCGTACTGAGCACTAGATAGC RNA: AAUUUCUACUCUUGUAGAUAGGAAACUUCUGGCAGGACC | -8.14 | -6.6 | -7.49 | -6.46 | -8.53 | -4.32 | -2.04
TTGC (dsDNA) DNA 1: GCTATCTAGTGCTCAGTACGCACTGTTGCAGGAAACTTCTGGCAGGACCAGGTCATGAGATCGGAAGAGCACACGTCTGAACTCCAGTCA DNA 2: TGACTGGAGTTCAGACGTGTGCTCTTCCGATCTCATGACCTGGTCCTGCCAGAAGTTTCCTGCAACAGTGCGTACTGAGCACTAGATAGC RNA: AAUUUCUACUCUUGUAGAUAGGAAACUUCUGGCAGGACC | -8.28 | -6.02 | -6.51 | -6.74 | -7.43 | -2.75 | -0.707
TTTC (dsDNA) DNA 1: GCTATCTAGTGCTCAGTACGCACTGTTTCAGGAAACTTCTGGCAGGACCAGGTCATGAGATCGGAAGAGCACACGTCTGAACTCCAGTCA DNA 2: TGACTGGAGTTCAGACGTGTGCTCTTCCGATCTCATGACCTGGTCCTGCCAGAAGTTTCCTGAAACAGTGCGTACTGAGCACTAGATAGC RNA: AAUUUCUACUCUUGUAGAUAGGAAACUUCUGGCAGGACC | 0.0688 | -0.0656 | -0.339 | -0.143 | 0.462 | 0.00167 | 0.033
TTCC (dsDNA) DNA 1: GCTATCTAGTGCTCAGTACGCACTGTTCCAGGAAACTTCTGGCAGGACCAGGTCATGAGATCGGAAGAGCACACGTCTGAACTCCAGTCA DNA 2: TGACTGGAGTTCAGACGTGTGCTCTTCCGATCTCATGACCTGGTCCTGCCAGAAGTTTCCTGGAACAGTGCGTACTGAGCACTAGATAGC RNA: AAUUUCUACUCUUGUAGAUAGGAAACUUCUGGCAGGACC | -7.28 | -4.81 | -4.78 | -1.16 | -6.53 | -0.274 | -0.0946
